Screens: PubChem, National Center for Advancing Translational Sciences (NCATS)
This is a sample that favours compounds with a hit; in the whole collection about 7.5% have one here.
NPC1 promoter act – qHTS Assay for NPC1 Promoter Activators; Huh7 NPC1 promoter luciferase reporter, 24 h; Potency, µM (titrated, usually from 9.22 µM), most hits filed as activators; actives 2.4% (n = 320,000); AID 485313, 2010; further: nearly all actives have a fitted effect of over 60% in size
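Stable NPC1-promoter luciferase Huh7 line; cpd (DMSO) 24 h, 37 °C, 5% CO2; Amplite luciferase reagent 10 min RT; luminescence readout. qHTS format.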
SMN2 splice up – qHTS Assay for Enhancers of SMN2 Splice Variant Expression; AID 1458, 2008; actives 2.8% (n = 210,000); HEK293 SMN2-luciferase splicing reporter, luminescence, 30-36 h; Potency, µM (highest dose often 46.1 µM), most hits filed as activators; further: nearly all actives have a fitted effect of over 55% in size
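HEK293 cells carry an SMN2 minigene-luciferase reporter in which exon 7 inclusion puts luciferase in frame. Cells were seeded at 2000 cells/well, attached for 10-12 hours, then exposed to compounds for 30-36 hours at 37C before ONE-Glo luminescence.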
ELG1 genotox – qHTS screen for small molecules that induce genotoxicity in human embryonic kidney (HEK293T) cells expressing luciferase-tagged ELG1; AID 504466, 2011; Potency, µM (doses to about 46 µM), actives largely listed as activators; actives 1.3% (n = 330,000); HEK293T ELG1-luciferase reporter, luminescence, 16 h; further: nearly all actives have a fitted effect of over 60% in size
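DMSO vehicle served as control against compound-treated ELG1-luciferase HEK293T cells; exposure lasted 16 hr at 37 °C and 5% CO2, followed by ONE-Glo luminescence detection after 30 min.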
FLuc modulator – qHTS profiling assay for firefly luciferase inhibitor/activator using purifed enzyme and Km concentrations of substrates (counterscreen for miR-21 project). Luciferin 4-monooxygenase (Photinus pyralis), P08659. purified FLuc, Km substrates, luminescence inhibition. Potency, µM (titrated, usually from 57.5 µM), hits mostly inhibitors. actives 6.9% (n = 360,000). AID 588342, 2011; further: nearly all actives have a fitted effect of over 55% in size
Target sequence (P08659 whole entry, looked up): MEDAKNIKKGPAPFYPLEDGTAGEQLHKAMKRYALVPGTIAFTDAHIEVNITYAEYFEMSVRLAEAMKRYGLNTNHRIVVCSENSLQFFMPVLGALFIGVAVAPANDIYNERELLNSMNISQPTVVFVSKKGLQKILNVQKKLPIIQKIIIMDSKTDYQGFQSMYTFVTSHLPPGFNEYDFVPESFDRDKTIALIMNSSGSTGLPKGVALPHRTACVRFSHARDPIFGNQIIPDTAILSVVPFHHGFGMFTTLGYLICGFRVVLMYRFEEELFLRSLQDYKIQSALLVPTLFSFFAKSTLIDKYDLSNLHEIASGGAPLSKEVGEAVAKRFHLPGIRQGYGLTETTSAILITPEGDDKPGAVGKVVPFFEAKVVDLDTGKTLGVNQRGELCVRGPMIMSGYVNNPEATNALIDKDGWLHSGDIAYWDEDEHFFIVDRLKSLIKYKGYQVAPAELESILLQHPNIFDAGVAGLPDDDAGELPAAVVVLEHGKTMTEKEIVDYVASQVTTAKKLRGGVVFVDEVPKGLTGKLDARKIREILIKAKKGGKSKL
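Biochemical qHTS of compounds, final roughly 60 µM downward over six points, against 10 nM purified firefly luciferase using Km concentrations of substrates (10 uM D-luciferin, 10 uM ATP) in Tris acetate pH 7.5 buffer; luminescence output.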
Rab9 promoter act – qHTS Assay for Rab9 Promoter Activators; Huh7 Rab9 promoter-luciferase reporter, luminescence, 24 h; Potency, µM (top dose mostly 9.22 µM), usual class: activators; actives 2.8% (n = 320,000); AID 485297, 2010; further: nearly all actives have a fitted effect of over 60% in size
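Luminescence read-out: Huh7 cells stably expressing Rab9-luciferase, treated 24 h with compound at 37 °C, then lysed with luciferase reagent for 10 min at ambient before reading.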
Of the large screens only hits and unclear results are named; the others gave an inactive call. The call rests on the fitted dose curve; in most records, active means well fitted curve in the direction sought with a large enough effect; inconclusive means small, poorly fitted or top-dose-only effect, or another doubt; inactive means no such curve, though single readings can be large; an effect the other way counts as inactive or inconclusive.

CC(Sc1nc(NCc2ccccc2)nc(N(C)C)n1)C(=O)Nc1ccccc1 (stereo not given)	none
CC1CCc2sc(C(=O)NCc3ccccn3)cc2C1 (stereo not given)	ELG1 genotox 18µM, FLuc modulator 19µM, Rab9 promoter act inconclusive (no result: SMN2 splice up)
CC(CNC(=O)CN1C(=O)C(=O)N(C2CCCC2)C1=O)c1ccccc1 (stereo not given)	none (no result: SMN2 splice up)
c1ccc(CSc2ccc(-c3ccco3)nn2)cc1	NPC1 promoter act 4µM, SMN2 splice up 13µM, ELG1 genotox 8.2µM, FLuc modulator 2.4µM, Rab9 promoter act 1.8µM
c1ccc(CSc2ncn(-c3ccccc3)n2)cc1	NPC1 promoter act 3.2µM, SMN2 splice up 14µM, ELG1 genotox 4.1µM, FLuc modulator 4.8µM, Rab9 promoter act 2.2µM
COc1ccc(COCC(O)CN2CCc3ccccc3C2)cc1OC (stereo not given)	none
CC1=NN(c2nc(-c3ccc(C)cc3)cs2)C(=O)C1N=Nc1cccc(O)c1 (stereo not given)	FLuc modulator inconclusive
Oc1c(Br)cc(Br)cc1C=Nc1ccc2c(c1)OCCO2	ELG1 genotox inconclusive, FLuc modulator 24µM
Cc1ccc(C(=O)Nc2cccc(C(=O)NCc3ccco3)c2)cc1	NPC1 promoter act inconclusive, SMN2 splice up inconclusive, FLuc modulator 12µM
Cc1cccc(-c2nsc(SCC(=O)N3CCCC3)n2)c1	NPC1 promoter act 1.6µM, SMN2 splice up 14µM, ELG1 genotox inconclusive, FLuc modulator 6µM, Rab9 promoter act 1.4µM
CCOC(=O)c1cnc(-n2nc(C)cc2C)nc1NC1CCCC1	none (no result: SMN2 splice up)
O=C(O)c1ccc(NC(=O)C(c2ccccc2)c2ccccc2)cc1	none (no result: SMN2 splice up)
CCc1ccc(NC(=O)c2cc(-c3ccc(OC)cc3)on2)cc1	none
Cc1ccc2nc(NCC(N)=O)nc(-c3ccccc3)c2c1	none (no result: SMN2 splice up)
COc1ccc(OCC(=O)N2CCN(C(=O)c3ccc(OC)cc3)CC2)cc1	none (no result: NPC1 promoter act, ELG1 genotox, Rab9 promoter act)
CC1(C)Cc2nc3sc4c(=O)n(Cc5ccccc5)cnc4c3cc2CS1	none
O=S(=O)(c1ccccc1)N(Cc1nc(-c2ccccc2)no1)C1CCCCC1	none
COc1ccc2ccccc2c1/C=N/Nc1cccc(C(=O)O)c1	NPC1 promoter act 1.1µM, ELG1 genotox inconclusive, FLuc modulator 8.5µM, Rab9 promoter act 0.89µM (no result: SMN2 splice up)
Brc1ccc(C2=NC(Cc3ccccc3)CO2)cc1 (stereo not given)	NPC1 promoter act inconclusive, SMN2 splice up 7.1µM, ELG1 genotox inconclusive, FLuc modulator 6.7µM, Rab9 promoter act inconclusive
Cc1[nH]c2ccc(C(=O)N3CCN(Cc4ccccc4)CC3)cc2c1C	FLuc modulator 6.01µM (no result: SMN2 splice up)
O=C(O)CCCNC(=O)Nc1ccccc1	FLuc modulator inconclusive
COc1cc(O)c2c(c1)OC(c1ccc(O)cc1)CC2=O (stereo not given)	ELG1 genotox inconclusive (no result: SMN2 splice up)
COc1cc([N+](=O)[O-])c(C(=O)N2CCOCC2)c([N+](=O)[O-])c1	none
Cc1ccc(-c2csc(NC(=O)c3cccc(N4C(=O)CCC4=O)c3)n2)o1	FLuc modulator 9.5µM
Cc1ccc(OCCCSc2ncccn2)cc1C	NPC1 promoter act inconclusive, SMN2 splice up 20µM, ELG1 genotox inconclusive, FLuc modulator 15µM, Rab9 promoter act inconclusive
COc1ccc(S(=O)(=O)Nc2cccc(-c3ccc(N4CCC(C)CC4)nn3)c2)c(OC)c1	FLuc modulator 2.69µM (no result: NPC1 promoter act, SMN2 splice up, ELG1 genotox, Rab9 promoter act)
COc1ccc(OC)c(C2CC(=O)Nc3cc(OC)c(OC)c(OC)c32)c1 (stereo not given)	SMN2 splice up inconclusive, ELG1 genotox 18.4µM
Cc1cccc(-c2cc3nc4c(c(N5CCOCC5)n3n2)CCCC4)c1	NPC1 promoter act inconclusive, ELG1 genotox inconclusive, FLuc modulator 2.39µM, Rab9 promoter act inconclusive
COc1cccc(/C=c2\sc3nc(-c4cccs4)nn3c2=O)c1OC	FLuc modulator 8.49µM
COc1ccccc1-c1cc(C(=O)N2CCN(c3ccccc3)CC2)no1	FLuc modulator inconclusive
CC(=O)c1sc(NC(=O)c2ccccc2)nc1-c1ccccc1	NPC1 promoter act 2µM, SMN2 splice up 13µM, ELG1 genotox inconclusive, FLuc modulator 9.5µM, Rab9 promoter act 1µM
CCC1=C(OC(=O)N(CC)CC)N2C(=O)OC(=NCC(=O)OC)[C@]2(Cc2ccccc2)[C@H]2C1=CC[C@H]1C(=O)N(C)C(=O)[C@H]12	none
Nc1n[nH]c(N)c1N=Nc1ccccc1F	FLuc modulator inconclusive (no result: SMN2 splice up)
O=C(Nc1ccc(NC(=O)c2ccco2)nc1)c1ccccn1	NPC1 promoter act 0.447µM, SMN2 splice up 14.1µM, ELG1 genotox inconclusive, FLuc modulator 6.01µM, Rab9 promoter act 0.708µM
COC(=O)N/N=C(\C)c1ccc(OC(F)F)cc1OC(F)F	none
O=C(Cc1cccc2ccccc12)Nc1cc(Cl)ccc1C(=O)O	none (no result: SMN2 splice up)
CC1SC(=S)N(c2ccc(N(C)C)cc2)C1=O (stereo not given)	none (no result: SMN2 splice up)
COc1ccc(-c2c(-c3ccc4c(c3)OCO4)noc2C)cn1	FLuc modulator 21.3µM (no result: SMN2 splice up)
